The supplement of paper PMC8975748
Counter-ions that a name gives are not always drawn. ± gives the standard deviation of the averaged measurements.

Columns and labels:
[1] = system: Saccharomyces cerevisiae BY4741 SeMeCo community; assay: mean cell size (pixel area) (pixels); higher = larger cells; details: 10 µM; 24 h; SM minimal medium
Summary of the method: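 Harmony analysis of automated confocal images of paraformaldehyde-fixed yeast gave the mean cell pixel area per well. The yeast was a Saccharomyces cerevisiae BY4741 community carrying four plasmids, each with a fluorescent marker and each complementing one auxotrophy, incubated for 24 h in SM medium containing drug at a final 10 µM in 384-well plates. Results are averaged over 3 replicates. Same SeMeCo high-content imaging drug screen: Selleck FDA-approved drugs at 10 µM, 24 h in SM medium, 384-well plates, 3 replicates.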

[2] = system: Saccharomyces cerevisiae BY4741 SeMeCo community; assay: z-score of prototroph abundance vs DMSO median; higher = larger share of this subpopulation than in DMSO controls; details: 10 µM; 24 h; SM minimal medium; subpopulation (auxotrophy): Prototroph
Summary of the method: (§1)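 Subpopulation abundance was reported as a z-score against the median of vehicle wells. The Saccharomyces cerevisiae BY4741 community, carrying four plasmids that each restored one auxotrophy and encoded a distinct fluorescent protein, was grown 24 h in minimal SM medium in 384-well plates holding library drugs at 10 µM final. Cells were paraformaldehyde-fixed and imaged by automated confocal microscopy, with single-auxotroph fluorescent strains used for thresholds and autofluorescence correction.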

[3] = system: Saccharomyces cerevisiae BY4741 SeMeCo community; assay: z-score of subpopulation abundance vs DMSO median, subpopulation auxotrophic for M; higher = larger share of this subpopulation than in DMSO controls; details: 10 µM; 24 h; SM minimal medium; subpopulation (auxotrophy): M
Summary of the method: as §1

[4] = system: Saccharomyces cerevisiae BY4741 SeMeCo community; assay: z-score of subpopulation abundance vs DMSO median, subpopulation auxotrophic for L; higher = larger share of this subpopulation than in DMSO controls; details: 10 µM; 24 h; SM minimal medium; subpopulation (auxotrophy): L
Summary of the method: as §1

[5] = system: Saccharomyces cerevisiae BY4741 SeMeCo community; assay: z-score of subpopulation abundance vs DMSO median, subpopulation auxotrophic for U; higher = larger share of this subpopulation than in DMSO controls; details: 10 µM; 24 h; SM minimal medium; subpopulation (auxotrophy): U
Summary of the method: as §1

[6] = system: Saccharomyces cerevisiae BY4741 SeMeCo community; assay: z-score of subpopulation abundance vs DMSO median, subpopulation auxotrophic for H; higher = larger share of this subpopulation than in DMSO controls; details: 10 µM; 24 h; SM minimal medium; subpopulation (auxotrophy): H
Summary of the method: as §1

[7] = system: Saccharomyces cerevisiae BY4741 SeMeCo community; assay: z-score of subpopulation abundance vs DMSO median, subpopulation auxotrophic for LU; higher = larger share of this subpopulation than in DMSO controls; details: 10 µM; 24 h; SM minimal medium; subpopulation (auxotrophy): LU
Summary of the method: as §1

[8] = system: Saccharomyces cerevisiae BY4741 SeMeCo community; assay: z-score of subpopulation abundance vs DMSO median, subpopulation auxotrophic for LM; higher = larger share of this subpopulation than in DMSO controls; details: 10 µM; 24 h; SM minimal medium; subpopulation (auxotrophy): LM
Summary of the method: as §1

[9] = system: Saccharomyces cerevisiae BY4741 SeMeCo community; assay: z-score of subpopulation abundance vs DMSO median, subpopulation auxotrophic for HM; higher = larger share of this subpopulation than in DMSO controls; details: 10 µM; 24 h; SM minimal medium; subpopulation (auxotrophy): HM
Summary of the method: as §1

[10] = system: Saccharomyces cerevisiae BY4741 SeMeCo community; assay: z-score of subpopulation abundance vs DMSO median, subpopulation auxotrophic for HU; higher = larger share of this subpopulation than in DMSO controls; details: 10 µM; 24 h; SM minimal medium; subpopulation (auxotrophy): HU
Summary of the method: as §1

[11] = system: Saccharomyces cerevisiae BY4741 SeMeCo community; assay: z-score of subpopulation abundance vs DMSO median, subpopulation auxotrophic for UM; higher = larger share of this subpopulation than in DMSO controls; details: 10 µM; 24 h; SM minimal medium; subpopulation (auxotrophy): UM
Summary of the method: as §1

[12] = system: Saccharomyces cerevisiae BY4741 SeMeCo community; assay: z-score of subpopulation abundance vs DMSO median, subpopulation auxotrophic for HL; higher = larger share of this subpopulation than in DMSO controls; details: 10 µM; 24 h; SM minimal medium; subpopulation (auxotrophy): HL
Summary of the method: as §1

[13] = system: Saccharomyces cerevisiae BY4741 SeMeCo community; assay: z-score of subpopulation abundance vs DMSO median, subpopulation auxotrophic for HLU; higher = larger share of this subpopulation than in DMSO controls; details: 10 µM; 24 h; SM minimal medium; subpopulation (auxotrophy): HLU
Summary of the method: as §1

[14] = system: Saccharomyces cerevisiae BY4741 SeMeCo community; assay: z-score of subpopulation abundance vs DMSO median, subpopulation auxotrophic for HLM; higher = larger share of this subpopulation than in DMSO controls; details: 10 µM; 24 h; SM minimal medium; subpopulation (auxotrophy): HLM
Summary of the method: as §1

[15] = system: Saccharomyces cerevisiae BY4741 SeMeCo community; assay: z-score of subpopulation abundance vs DMSO median, subpopulation auxotrophic for LUM; higher = larger share of this subpopulation than in DMSO controls; details: 10 µM; 24 h; SM minimal medium; subpopulation (auxotrophy): LUM
Summary of the method: as §1

[16] = system: Saccharomyces cerevisiae BY4741 SeMeCo community; assay: z-score of subpopulation abundance vs DMSO median, subpopulation auxotrophic for HUM; higher = larger share of this subpopulation than in DMSO controls; details: 10 µM; 24 h; SM minimal medium; subpopulation (auxotrophy): HUM
Summary of the method: as §1

[17] = system: Saccharomyces cerevisiae BY4741 SeMeCo community; assay: z-score of subpopulation abundance vs DMSO median, subpopulation auxotrophic for HLUM; higher = larger share of this subpopulation than in DMSO controls; details: 10 µM; 24 h; SM minimal medium; subpopulation (auxotrophy): HLUM
Summary of the method: as §1

Row | Compound | mean cell size [1] | z-score of prototroph abundance [2] | z-score of subpopulation abundance [3] | z-score of subpopulation abundance [4] | z-score of subpopulation abundance [5] | z-score of subpopulation abundance [6] | z-score of subpopulation abundance [7] | z-score of subpopulation abundance [8] | z-score of subpopulation abundance [9] | z-score of subpopulation abundance [10] | z-score of subpopulation abundance [11] | z-score of subpopulation abundance [12] | z-score of subpopulation abundance [13] | z-score of subpopulation abundance [14] | z-score of subpopulation abundance [15] | z-score of subpopulation abundance [16] | z-score of subpopulation abundance [17]
1 | C[C@@H](O)[C@H]1C(=O)N2C(C(=O)O)=C(S[C@@H]3CN[C@H](C(=O)N(C)C)C3)[C@H](C)[C@H]12 [Meropenem] | 12.4 ± 0.19 | 0.37 | -0.33 | 0.05 | -0.22 | -0.03 | -0.26 | -0.29 | 0.18 | -0.01 | -0.33 | -0.23 | 0.14 | -0.34 | -0.39 |  | 
2 | NC[C@H]1O[C@H](O[C@H]2[C@H](O)[C@@H](O[C@H]3O[C@H](CO)[C@@H](O)[C@H](N)[C@H]3O)[C@H](N)C[C@@H]2N)[C@H](O)[C@@H](O)[C@@H]1O [Kanamycin sulfate] |  | -0.43 | 0.84 | 1.91 | -0.55 | 1.26 | -0.08 |  | 1.34 |  | -0.15 | 1.08 | 0.63 | -0.02 | 0.52 | 0.21 | 
3 | Clc1ccc(COC(Cn2ccnc2)c2ccc(Cl)cc2Cl)cc1 (stereo not drawn) [Econazole nitrate] | 11.9 ± 0.2 | -8.44 | -2.24 | -3.48 | 3.05 | 15.7 | 1.14 | -1.64 | 2.52 | 12.4 |  | 5.56 | 6.46 | 10.7 | 1.67 |  | 9.87
4 | C[C@@H](NCCCc1cccc(C(F)(F)F)c1)c1cccc2ccccc12 [Cinacalcet HCl] | 12.17 ± 0.037 | -0.37 | 0.31 | 2.8 | -1.21 |  | 0.1 | 3.33 | 0.25 | -1.71 | -0.3 | 1.05 | -0.17 | 0.67 | 2.57 |  | 1.57
5 | O=C1c2cccc3c2[C@H](CCC3)CN1[C@@H]1CN2CCC1CC2 [Palonosetron HCl] | 11.92 ± 0.064 | 0.21 | -0.37 | -0.13 |  | -0.32 | -0.38 | -0.39 | -0.69 | 0.33 | 0.37 | -0.31 | -0.05 | -0.58 | -0.02 |  | -0.14
6 | Oc1cccc(O)c1 [Resorcinol] | 12.4 ± 0.22 | 0.94 | -0.66 | -0.23 | 0.1 | -0.05 | -1.33 |  | -0.29 | -0.64 | -0.77 | -0.43 | 0 | -0.64 | -0.89 |  | -0.65
7 | COCCCN1CCC(NC(=O)c2cc(Cl)c(N)c3c2OCC3)CC1 [Prucalopride] | 12.6 ± 0.1 | -0.29 | 0.21 | -0.58 | 0.73 | -0.52 | 0.77 | -0.04 | 0.24 | 0.16 | 0.57 | -0.99 | -0.6 | 0.6 | -0.29 |  | -0.34
8 | O=C1C(CC[S+]([O-])c2ccccc2)C(=O)N(c2ccccc2)N1c1ccccc1 (racemic) [(+/-)-Sulfinpyrazone] | 12.5 ± 0.2 | 0.12 | -0.48 | -0.72 | -0.3 | -0.21 | 0.28 | 0.26 | 0.14 | -0.49 |  | -0.17 | 0.61 | 0.61 | 0.05 |  | 
9 | CC1(C)S[C@@H]2[C@H](NC(=O)C(C(=O)O)c3ccccc3)C(=O)N2[C@H]1C(=O)O (stereo partly drawn) [Carbenicillin disodium] | 12.53 ± 0.098 | 0.19 | 0.64 | -0.23 | -0.46 | -0.07 | -0.26 |  | 0.66 | -0.53 | -0.3 | -0.49 | 0.36 | -0.53 | -0.76 |  | -0.61
